Sampled rows, rich in hits. Any-hit rate of the full collection: about 4.2%.
NALP3 yeast inh: NALP3 inflammasome inhibitors in reconstituted yeast, primary screen, luminescence, uHTS | 0.39% of 330,000 active | AID 2825, 2010 | Yeast reconstituted NLRP3/ASC/caspase-1, beta-gal luminescence, 24 h | inhibition, % at 10 µM;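 active means inhibition of 50% or more; inactive means inhibition below 50%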;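 further: plate controls were induced DMSO wells for no effect and uninduced yeast grown without galactose for full effect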
TIM10 inh: growth inhibitors of isogenic TIM10 control yeast, primary screen, counter-screen for tim10-1 yeast inhibitor project, luminescence, uHTS; S. cerevisiae TIM10 strain growth, BacTiter-Glo luminescence, 24 h; inhibition, % at 10 µM; 1.4% of 330,000 active;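 active means inhibition of 40% or more at the single tested concentration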;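 further: wild-type TIM10 isogenic control strain grown at permissive 25 °C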
NALP1 yeast inh: NALP1 inflammasome inhibitors in reconstituted yeast, colorimetric, S. cerevisiae, triplicate retest | S. cerevisiae NALP1/ASC/caspase-1 growth, X-gal OD620, 72 h | inhibition, % at 10 µM | 0.61% of 280,000 active | AID 2071, 2009; in the data active means inhibition mostly above about 24%, no sharp cut-off; inactive means mostly below about 32%
tim10-1 inh: growth inhibitors of tim10-1 mutant yeast, primary screen, luminescence, uHTS. S. cerevisiae tim10-1 ts strain growth, BacTiter-Glo, 24 h. inhibition, % at 20 µM. 2.2% of 330,000 active;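 active means inhibition of at least 40%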;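 further: mutant grown at 25 °C; 0% = DMSO wells with yeast and 100% = wells holding no yeast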
V-ATPase pHluor: regulators of yeast V-ATPase proton pumping, primary screen, pHLuorin cytosolic pH fluorescence; S. cerevisiae; response, % at 10 µM; 0.37% of 350,000 active; AID 504577, 2011; in the data active means response mostly above about 7.3%, no sharp cut-off; inactive means mostly below about 5.4%; further: actives read high
tim23-1 inh: growth inhibitors of tim23-1 mutant yeast, primary screen, luminescence, uHTS; inhibition, % at 20 µM; S. cerevisiae tim23-1 growth, BacTiter-Glo luminescence, 24 h; AID 463212, 2010; 1.3% of 330,000 active;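 active means growth inhibition of the mutant yeast at or above 50%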;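 further: temperature-sensitive mutant grown at 25 °C; plate controls were DMSO-treated mutant yeast for no effect and medium wells lacking yeast for full effect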
NALP3 confirm: NALP3 inhibitors retested in yeast, confirmation, luminescence, single concentration; shares compounds with NALP3 yeast inh; yeast expressing human NALP3; inhibition, % at 10 µM; 81% of 1,300 active; AID 435006, 2010; in the data active means inhibition above about 48%
Casp1 ASC ctr: CASP1-PYCARD signaling inhibition in yeast, confirmatory test, counterassay for NLRP3 inhibitor program, one-dose; inhibition, % at 10 µM; 66% of 1,000 active; shares compounds with NALP3 yeast inh; yeast expressing Caspase-1-ASC, luminescence counter screen
NALP3 retest: NALP3 inhibitors in yeast, repeat test, confirmation, luminescence, single concentration, retest; yeast expressing human NALP3, luminescence read-out; inhibition, % at 10 µM; 53% of 1,000 active; shares compounds with NALP3 yeast inh
The depositor's hits bear a star. Unless noted, no stated cut-off is given here; in the data, active means inhibition above about 50%; inactive means the rest.

`Cc1cccc(-c2n[nH]c(=S)n2/N=C/c2ccc(C)s2)c1` gave NALP3 yeast inh 26, TIM10 inh 16, NALP1 yeast inh 25, tim10-1 inh 12, V-ATPase pHluor -1 and tim23-1 inh -2.
O=S(=O)(c1cnc(Cl)c(Br)c1)N1CCCCCC1 was read as NALP3 yeast inh 53*, TIM10 inh -3, NALP1 yeast inh 28, tim10-1 inh 11, V-ATPase pHluor 1, tim23-1 inh -1, NALP3 confirm 55*, Casp1 ASC ctr 35 and NALP3 retest 25.
`CCCc1cc(=O)oc2c(C)c(OCC(=O)NCCCN3CCOCC3)ccc12` gave NALP3 yeast inh 9, TIM10 inh -7, NALP1 yeast inh 6, tim10-1 inh -4, V-ATPase pHluor 7 and tim23-1 inh 6.
`Cc1cccc(CNC(=O)c2ccccc2NC(=O)C2=CSCCO2)c1` gave NALP3 yeast inh 18, TIM10 inh 0, NALP1 yeast inh 15, tim10-1 inh 21, V-ATPase pHluor -1 and tim23-1 inh 15.
CN1C(=O)c2cccc(NC(=O)Cc3ccccc3)c2C1=O was read as NALP3 yeast inh 50*, TIM10 inh -23, NALP1 yeast inh 28, tim10-1 inh 16, V-ATPase pHluor -3, tim23-1 inh 9, NALP3 confirm 50*, Casp1 ASC ctr 60* and NALP3 retest 36.
Screening CC(C)=CCc1c(O)cc2oc3c(CC=C(C)C)c(O)c(O)c(CC=C(C)C)c3c(=O)c2c1O returned NALP3 yeast inh 56*, TIM10 inh -4, NALP1 yeast inh -7, tim10-1 inh 13, V-ATPase pHluor -3, tim23-1 inh 15, NALP3 confirm 74*, Casp1 ASC ctr 51* and NALP3 retest 47.
`Cn1c(SCc2nc(-c3ccc(Br)cc3)no2)nnc1-c1ccco1` gave NALP3 yeast inh 58*, TIM10 inh 13, NALP1 yeast inh -1, tim10-1 inh 19, V-ATPase pHluor 3, tim23-1 inh 35, NALP3 confirm 71*, Casp1 ASC ctr 61* and NALP3 retest 49.
Screening CC(=O)n1cc([C@@H]2C=C(C(=O)NCc3ccccc3)O[C@H](OCCCCO)C2)c2ccccc21 returned NALP3 yeast inh 89*, TIM10 inh 5, NALP1 yeast inh -12, tim10-1 inh 5, V-ATPase pHluor -3, tim23-1 inh 26, NALP3 confirm 40, Casp1 ASC ctr 5 and NALP3 retest 23.
For O=C(COc1ccc(F)cc1)Nc1cc(Cl)ccc1-n1cncn1 the results were NALP3 yeast inh 63*, TIM10 inh -5, tim10-1 inh 0, V-ATPase pHluor -2, tim23-1 inh 16, NALP3 confirm 70*, Casp1 ASC ctr 56* and NALP3 retest 49.
`CC(=O)Nc1nc2nc(-c3ccccc3)cc(-c3ccccc3)n2n1` gave NALP3 yeast inh 1, TIM10 inh 27, NALP1 yeast inh 15, tim10-1 inh 26, V-ATPase pHluor -1 and tim23-1 inh 10.
For O=C(/C=C\c1ccccc1[N+](=O)[O-])Nc1ccccc1 the results were NALP3 yeast inh 42, TIM10 inh -11, NALP1 yeast inh -7, tim10-1 inh -28, V-ATPase pHluor -4 and tim23-1 inh 4.
For COC(=O)c1sc(S(=O)(=O)N2CCCCC2C)c(C(=O)OC)c1C (configuration not stated) the results were NALP3 yeast inh -13, TIM10 inh 19, tim10-1 inh 14, V-ATPase pHluor -1 and tim23-1 inh 41.
Cc1cccc(-c2noc(CNC(=O)c3ccc4c(c3)OCO4)n2)c1 was read as NALP3 yeast inh 21, TIM10 inh 6, NALP1 yeast inh 0, tim10-1 inh -41, V-ATPase pHluor -2 and tim23-1 inh 10.

Compound activity as filed in PubChem BioAssay.
